# Laboratory results published in PubChem BioAssay (NCI).
# About 83,000 compounds went through this panel and 20% of them were active in at least one assay; those are over-represented in the sample as a whole.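 Treatment: one concentration, 48 hours, 96-well format. Scoring: percent growth, with anything below 10 considered active.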 Unmarked numbers belong to inactive results. Calls of active or inactive are those of the source.
# How the values were obtained:
# Test in all cases: NCI-60 one-dose screen, 48 h (100 = growth as untreated, 0 = no growth, -100 = all killed)
# SK-MEL-2 melanoma = conditions: 10 µM unless noted
# EKVX NSCLC = conditions: 10 µM unless noted
# UO-31 renal = conditions: 10 µM unless noted
# TK-10 renal = conditions: 10 µM unless noted
# ACHN renal = conditions: 10 µM unless noted
# CAKI-1 renal = conditions: 10 µM unless noted
# HL-60(TB) leukemia = conditions: 10 µM unless noted
# CCRF-CEM leukemia = conditions: 10 µM unless noted
# MOLT-4 leukemia = conditions: 10 µM unless noted
# SR leukemia = conditions: 10 µM unless noted
# RPMI-8226 leukemia = conditions: 10 µM unless noted
# OVCAR-8 ovarian = conditions: 10 µM unless noted
# OVCAR-5 ovarian = conditions: 10 µM unless noted
# OVCAR-4 ovarian = conditions: 10 µM unless noted
# SK-OV-3 ovarian = conditions: 10 µM unless noted
# IGROV1 ovarian = conditions: 10 µM unless noted
# OVCAR-3 ovarian = conditions: 10 µM unless noted
# HS 578T breast = conditions: 10 µM unless noted
# A498 renal = conditions: 10 µM
# SN12C renal = conditions: 10 µM unless noted
Compound,growth (SK-MEL-2 melanoma),growth (EKVX NSCLC),growth (UO-31 renal),growth (TK-10 renal),growth (ACHN renal),growth (CAKI-1 renal),growth (HL-60(TB) leukemia),growth (CCRF-CEM leukemia),growth (MOLT-4 leukemia),growth (SR leukemia),growth (RPMI-8226 leukemia),growth (OVCAR-8 ovarian),growth (OVCAR-5 ovarian),growth (OVCAR-4 ovarian),growth (SK-OV-3 ovarian),growth (IGROV1 ovarian),growth (OVCAR-3 ovarian),growth (HS 578T breast),growth (A498 renal),growth (SN12C renal)
CNC(=O)Oc1ccc2c(c1)OCO2,98.2%,97.9%,98.1%,101%,99.3%,100%,94.3%,111%,94.3%,91.4%,115%,101%,106%,116%,116%,104%,119%,109%,,
CC(=O)OCc1cc[c]([Hg][Cl])o1,64.9%,78.8%,83.1%,127%,60.8%,,-25.1% (active),-20% (active),,-20.3% (active),26.4%,36.8%,43.9%,62.9%,71%,11.3%,0.253% (active),57.5%,123%,
[Cl][Hg][c]1cc[c]([Hg][Cl])o1,57.9%,20.5%,,41.8%,3.3% (active),,22.5%,4.4% (active),14.3%,6.25% (active),1.23% (active),,122%,79.6%,94.9%,15.9%,-1.69% (active),55.4%,109%,
CC(=O)O[C@H]1CC[C@@]2(C)C(=CC[C@H]3[C@@H]4C[C@@H](N5CC5)[C@H](C(C)=O)[C@@]4(C)CC[C@@H]32)C1,103%,,104%,105%,83.1%,89.3%,92.4%,78%,63.4%,58.6%,79.3%,88.5%,99.5%,80.3%,99.9%,86.2%,109%,,98.7%,88.9%
COc1cc(C=Nc2cccc(C(=O)O)c2)ccc1N(CCCl)CCCl,108%,,84.6%,125%,81.8%,95%,110%,102%,97.9%,91.9%,100%,95.2%,110%,114%,110%,97%,105%,,102%,98.5%
COC(=O)[C@@H](C)C[C@H](Cc1ccccc1)NC(=O)c1csc([C@@H](C[C@H](C(C)C)N(C)C(=O)C2(NC(=O)[C@H]3CCCCN3C)CC2)OC(C)=O)n1,34.1%,29.1%,48%,,32.4%,59.8%,-46.1% (active),3.37% (active),9.45% (active),11%,12.8%,23.3%,20.3%,44.5%,19.1%,27.1%,-16.4% (active),12%,-5.45% (active),
COc1ccc([As]=[As]c2ccc(OC)c(NCS(=O)(=O)O)c2)cc1NCS(=O)(=O)O (configuration not stated),23.9%,0.829% (active),25.7%,-16.2% (active),46.6%,,-7.43% (active),-13.9% (active),-0.189% (active),-1.51% (active),-13% (active),44%,63.8%,14.9%,,5.53% (active),9.01% (active),6.44% (active),20.9%,
CC(=O)Nc1nc2c(s1)CC[C@@]1(C)C2=CC[C@H]2[C@@H]3CC[C@H](O)[C@@]3(C)CC[C@@H]21,47.4%,92.5%,80.3%,91.1%,63.9%,,29.3%,38.8%,50.8%,24.9%,34.1%,80%,92.3%,87.4%,81.9%,64.3%,13.7%,60.5%,,
CC1[C@H](C)OC(=O)CC(O)CC(O)CC(O)CCC(O)C(O)C[C@]2(O)CC(O)C(C(=O)O)C(CC(OC3O[C@H](C)[C@@H](O)[C@H](N)[C@@H]3O)/C=C/C=C/C=C/C=C/CC/C=C/C=C/[C@H](C)[C@H]1O)O2 (some centres not stated),134%,104%,93.2%,123%,90.8%,88.6%,110%,90.6%,122%,,106%,92%,,102%,110%,101%,109%,97%,114%,
COc1ccc(Nc2ccc([N+](=O)[O-])cc2[N+](=O)[O-])cc1CN(CCCl)CCCl,42.9%,70.7%,31.4%,56.7%,15.2%,,-17.7% (active),2.14% (active),0.406% (active),7.8% (active),0.0676% (active),30.6%,,52.8%,48.3%,32.7%,20%,66.7%,,
CCC(O)(CN)c1ccccc1 (configuration not stated),97.7%,98.3%,89.7%,101%,105%,96.3%,101%,90.1%,105%,100%,102%,97%,105%,111%,98.4%,97.9%,114%,,,
Oc1c(CCl)cc(Cl)cc1CCl,105%,104%,86.4%,106%,106%,104%,103%,108%,98.4%,101%,106%,112%,102%,,107%,115%,115%,104%,119%,
COC(=O)[C@H](C[C@H](Cc1ccccc1)NC(=O)c1csc([C@@H](C[C@H](C(C)C)N(C)C(=O)[C@@H](NC(=O)[C@H]2CCCCN2C)C(C)C)OC(C)=O)n1)NC(=O)OCc1ccccc1,5.82% [8.5 µM] (active),54.7% [8.5 µM],32.3% [8.5 µM],44.2% [8.5 µM],13.5% [8.5 µM],34.9% [8.5 µM],-30.3% [8.5 µM] (active),6.6% [8.5 µM] (active),16.1% [8.5 µM],-16.9% [8.5 µM] (active),-13.9% [8.5 µM] (active),22% [8.5 µM],26.1% [8.5 µM],40.4% [8.5 µM],22.9% [8.5 µM],13% [8.5 µM],-12.2% [8.5 µM] (active),15.3% [8.5 µM],,
COP(=O)(OC)C(O)c1ccc(Cl)cc1 (configuration not stated),109%,98.4%,83.3%,96.5%,,,98.9%,112%,119%,96.1%,104%,,112%,104%,111%,103%,94.7%,94.1%,,
O=C1C(N2CC2)=C(N2CC2)C(=O)C(N2CC2)=C1N1CC1,-24.2% (active),22.9%,-56.2% (active),2.35% (active),-45.9% (active),7.04% (active),21.8%,39.2%,32.9%,2.9% (active),37.7%,0.671% (active),-60.6% (active),,-30.6% (active),-23.5% (active),4.7% (active),14.3%,-75.4% (active),
O=C(Nc1ccc([As]=[As]c2ccc(NC(=O)c3ccccc3)cc2)cc1)c1ccccc1 (configuration not stated),-81.4% (active),-69.1% (active),-96.7% (active),-98.4% (active),-92.4% (active),-80.2% (active),-53.9% (active),,-27.5% (active),0.482% (active),13.7%,-82.1% (active),-89.1% (active),-43.1% (active),-81.5% (active),-40.4% (active),-94% (active),-75.8% (active),-97.5% (active),
CC(=O)[C@H]1CC[C@H]2[C@@H]3CC[C@H]4C[C@H](N)CC[C@]4(C)[C@H]3CC[C@]12C,89.8%,76.9%,63.1%,82.6%,82.9%,,,102%,61.7%,32.3%,58.9%,90%,82.7%,,109%,81.6%,74.5%,82%,78.6%,
